Assay [1] can be described thus: Wnt pathway potentiators raising nuclear beta-catenin – imaging, WNT3A-conditioned medium, mouse C2C12, NPC library, primary screen (AID 1117326; in the data active = nuclear beta-catenin stimulation mostly above about 4.2%, no sharp cut-off; inactive = mostly below about 10%). To be noted: stronger effect = higher value.
The nature of assay [2]: stimulators of insulin release from INS-1E, primary screen, cell-based, 5 mM glucose, NPC library (AID 1117329;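 active = compound raises insulin release from rat beta cells at 5 mM glucose, no numeric limit stated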). To be noted: rat INS-1E insulin secretion, at 10 µM, stronger effect = higher value.
A short description of assay [3]: growth inhibition of GSK3B-pretreated HCT116 cells – cell-based, CellTiter-Glo, 0.2 to 20 µM (AID 1117336;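 active = compounds lowering colon cancer cell viability after pretreatment blocking the GSK3B kinase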). To be noted: HCT116 viability after GSK3B inhibitor, at 20 µM, stronger effect = higher value. Background: ATP-based viability assays read luminescence as a measure of living cells.
A short description of assay [4]: inhibition of endothelial tube formation, primary screen, imaging, VEGF stimulated, CD31 staining, tube area, NPC library (AID 1117340;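 active = compound that reduces growth-factor-driven endothelial tube area in a mixed cell culture, no cutoff stated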). To be noted: VEGF-stimulated ADSC/ECFC co-culture, at 10 µM, stronger effect = higher value.
Assay [5] can be described thus: GLP1 release stimulators, primary, NCI-H716, NPC library (AID 1117341;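 active = compound raises GLP1 secretion from the human gut endocrine cells, with no numeric limit stated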). To be noted: NCI-H716 cells, at 10 µM, stronger effect = higher value.
Assay [6] is described as follows: HCT116 colon cancer cell growth inhibition, primary screen, CellTiter-Glo luminescence, NPC library (AID 1117342;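 active = compounds that lower survival of HCT116 colon cancer cells in the luminescence readout, no numeric limit stated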). To be noted: at 20 µM (top of the series).
Assay [7] is described as follows: reduced SW480 viability measured with CellTiter-Glo, NPC library, primary (AID 1117343;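 active = compounds that lower viability of the colon cancer cells in the luminescence readout, with no numeric limit stated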). To be noted: CellTiter-Glo luminescence; at 20 µM (top of the series).
Assay [8] is described as follows: NPC library primary testing for decreased DLD-1 cell viability via CellTiter-Glo (AID 1117346;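 active = compounds that lower survival of DLD-1 colon cancer cells in the luminescence readout, no cutoff given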). To be noted: DLD-1 viability, CellTiter-Glo luminescence; at 20 µM (top of the series).
A short description of assay [9]: compounds altering circadian rhythm period length – cell-based, LOPAC library, luminescence reporter (AID 2774).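 Also: values are relative to mean of DMSO wells on each plate.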 To be noted: circadian reporter cells, at 7 µM, actives lie on both sides.
A short description of assay [10]: compounds altering viability of human ES cells (AID 493140).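 Also: cells exposed to compounds for four days before counting.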 To be noted: human embryonic stem cell survival screen; stronger effect = higher value.
Assay [11] in a line: P. berghei load reduction in hepatocytes – cell-based, HepG2, luciferase luminescence, HepG2 viability, primary screen (AID 624349; in the data active = parasite load remaining mostly below about 12%, no sharp cut-off; inactive = mostly above about 10%;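 also: 100% = mean of DMSO negative control wells on the same plate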). To be noted: P. berghei liver stage in HepG2, luciferase luminescence, concentration not given here; parasite load remaining: stronger effect = lower value; viability: measured here: HepG2 viability without parasites.
Assay [12] relates to Hepatitis C virus NS3 helicase. As to the kind of experiment: blockers of NS3h binding to ssDNA – biochemical, fluorescence polarization, LOPAC1280 library, primary screen (AID 687035; in the data active = inhibition above about 37%). To be noted: Purified HCV NS3 helicase, Cy5-dT15 ssDNA binding fluorescence polarization; stronger effect = higher value; concentration not given here.
In assay [13] the test system is Aerobactin synthetase IucA (Klebsiella pneumoniae, hypervirulent). As to the kind of experiment: biochemical IucA inhibition screen of LOPAC library by absorbance (AID 1346212).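 Also: 100% = no compound wells and 0% = no enzyme wells.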 To be noted: IucA enzyme assay, absorbance (OD) readout; stronger effect = lower value;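 tested at 8 µM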.
Assay [14] can be described thus: MELAS cybrid and Rieske KO viability enhancers – cell-based, MELAS cybrids, Rieske KO mouse fibroblasts, CellTiter-Glo, primary screen (AID 1508586;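 active = mean z-score across replicates of 1.96 or higher in either the MELAS or the Rieske mutant cell line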;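 also: z relative to plate mean and SD of compound and empty wells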). To be noted: low glucose.
Assay [15] has as its target NAD(+) hydrolase SARM1 (Homo sapiens) (UniProt Q6SZW1). The assay is described as follows: blocking NAD cleavage by SARM1 SAM-TIR – cell lysate, NAD-Glo luminescence (AID 1508614;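 active = compound whose remaining NAD level is above about 45 nM, limit read from the data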;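 also: higher remaining NAD means stronger inhibition of SARM1 NADase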). To be noted: SAM-TIR HEK293T lysate NADase, at 1 µM, stronger effect = higher value.
Assay [16] in a line: galactose survival enhancers in mitochondrial complex I cybrids – cell-based, galactose medium, ATP luminescence, primary screen (AID 1645843;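 active = z-score of at least 1.8 in each of two replicates, scored against plate mean and spread of sample wells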;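 also: positive z means more ATP and so rescue of galactose-driven cybrid death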). To be noted: complex I mutant cybrid cells, 72 h, stronger effect = higher value.
The nature of assay [17]: EMT-state selective cytotoxicity in co-culture – imaging, PC-3E GFP, TEM4-18 mCherry, primary screen (AID 1345086;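 active = compounds killing one labelled cell type while sparing the other, by normalised counts and ratio limits, not self-fluorescent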;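 as to all read-outs here: cells exposed to compound for 72 h before imaging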;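 as to red/green cell ratio (normalised): normalised mesenchymal count divided by normalised epithelial count so high means epithelial killing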). To be noted: PC-3E GFP / TEM4-18 mCherry co-culture, imaging cell counts, at 1 µM; for red/green cell ratio (normalised): actives lie on both sides.
Assay [18] in a line: viability loss with induced miR-34 in A549 – imaging, A549 dox-inducible miR-34, nuclei and caspase counts, primary screen (AID 1347080;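 active = compounds whose cell count with miR-34 switched on is under 0.7 times the count with it off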). To be noted: A549 miR-34 inducible, Hoechst nuclei count, 48 h.
Where [19] appears, read: MELAS cybrid survival, CellTiter-Glo 48 h, stronger effect = higher value.
The mark [20] stands for this setting: Rieske KO mouse fibroblast survival, CellTiter-Glo 72 h.
Setting [21] is: measured here: epithelial PC-3E GFP cell survival.
Where [22] appears, read: measured here: mesenchymal TEM4-18 mCherry cell survival.
The mark [23] stands for this setting: measured here: relative caspase fold change +Dox/-Dox.
Setting [24] is: measured here: total cells with miR-34 induction, stronger effect = lower value.
Where [25] appears, read: measured here: total cells without miR-34 induction.

“And” between values parts separate entries of the source, which are not always exact repeats. Identical values can stand only once. The source made the active and inactive calls. Unless noted, no rule for the calls is given here.

NAD(+) hydrolase SARM1 (Homo sapiens), sequence (Q6SZW1 whole entry, looked up): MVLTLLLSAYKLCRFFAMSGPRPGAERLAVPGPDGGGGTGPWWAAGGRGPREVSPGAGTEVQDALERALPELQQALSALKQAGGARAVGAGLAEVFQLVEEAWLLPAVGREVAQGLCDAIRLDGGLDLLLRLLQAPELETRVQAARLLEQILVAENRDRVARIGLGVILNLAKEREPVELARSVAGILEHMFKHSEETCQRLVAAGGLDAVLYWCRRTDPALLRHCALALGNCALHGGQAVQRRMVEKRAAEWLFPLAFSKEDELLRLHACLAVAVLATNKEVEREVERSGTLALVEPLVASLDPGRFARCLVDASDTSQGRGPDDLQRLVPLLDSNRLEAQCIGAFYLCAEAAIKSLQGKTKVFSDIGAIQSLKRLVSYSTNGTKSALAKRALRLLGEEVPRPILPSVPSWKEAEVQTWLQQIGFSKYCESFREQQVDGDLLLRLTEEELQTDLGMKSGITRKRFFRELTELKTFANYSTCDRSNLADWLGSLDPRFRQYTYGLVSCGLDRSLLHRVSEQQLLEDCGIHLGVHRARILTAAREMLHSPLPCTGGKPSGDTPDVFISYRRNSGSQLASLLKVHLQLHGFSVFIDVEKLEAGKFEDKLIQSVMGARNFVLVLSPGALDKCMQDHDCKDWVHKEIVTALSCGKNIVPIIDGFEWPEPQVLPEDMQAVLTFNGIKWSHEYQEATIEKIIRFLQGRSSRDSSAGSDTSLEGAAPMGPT

In the case of `COC[C@@H](NC(C)=O)C(=O)NCc1ccccc1`, the nuclear beta-catenin stimulation in assay [1] (at 10 µM) was 0.6% (inactive); in [1] (stimulation, at 2 µM), -0.7%. The insulin secretion stimulation in assay [2] was -0.4% (inactive). The viability decrease in assay [3] is -7.9% (inactive). Further, the tube area decrease in [4] was -1.1% (inactive). The GLP1 secretion stimulation in assay [5] was -0.8% (inactive). For the same molecule, the inhibition of viability in assay [6] is 1.2% (inactive). Also, the results for the viability decrease (inhibition) in [7] and in assay [8] were -1% (inactive) and 9.6% (inactive), respectively.

Take `NCC1(CC(=O)O)CCCCC1`: the period change in [9] was -0.07 h (inactive). Besides, the survival in [10] was 2.25 (inactive). In addition, the parasite load remaining in assay [11] is 131% (inactive) and 58.8% (inactive). Besides, the viability in assay [11] was 103% and 169%. Moreover, in [12], the inhibition was -6% (inactive). Besides, the nuclear beta-catenin stimulation was 1% (inactive) in assay [1] (at 10 µM) and 2.1% in assay [1] (stimulation, at 2 µM). Moreover, the insulin secretion stimulation in assay [2] is -1.1% (inactive). For the same molecule, the viability decrease in assay [3] was -8.75% (inactive). In addition, in assay [4], the tube area decrease was 20.1% (inactive). In addition, the GLP1 secretion stimulation in assay [5] is -1.7% (inactive). In assay [6], the inhibition of viability was -3.4% (inactive). For the same molecule, the viability decrease (inhibition) was -3.2% (inactive) in assay [7] and -8.35% (inactive) in [8]. The remaining activity in assay [13] was 98.6% (inactive). The z-score is 0.467 (inactive) and -0.335 (inactive) in assay [14] (setting [19]); -0.399 and 0.119 in [14] (setting [20]); 0.26 (inactive) and 0.88 (inactive) in assay [16]. For the same molecule, in assay [15], the remaining NAD was 10 nM (inactive).

Take `O=[N+]([O-])c1ccc([As](=O)(O)O)cc1`: the nuclear beta-catenin stimulation in [1] (at 10 µM) was 2.2% (inactive); in assay [1] (stimulation, at 2 µM) it was 1%. In addition, the insulin secretion stimulation in assay [2] was -1.1% (inactive). Also, in assay [3], the viability decrease is -9.2% (inactive). Further, the tube area decrease in [4] is 3.2% (inactive). Besides, the GLP1 secretion stimulation in assay [5] was -5.4% (inactive). Moreover, the inhibition of viability in assay [6] was -30.4% (inactive). For the same molecule, the values for the viability decrease (inhibition) in assay [7] and in assay [8] were 101% (active) and -9.5% (inactive), respectively. Moreover, the red/green cell ratio (normalised) in assay [17] was 0.85 (inactive). The normalised cell number amounted to 1.16 in assay [17] (setting [21]) and 0.99 in [17] (setting [22]). Moreover, the fold change is 0.887 (inactive) in [18] (stronger effect = lower value) and 1.5 in assay [18] (setting [23]). For the same molecule, the values for the cell count in assay [18] (setting [24]) and in assay [18] (setting [25]) were 8880 and 10000, respectively. In addition, in assay [15], the remaining NAD is 10 nM (inactive).

On to `COc1ccc(CN2CCNCC2)c(OC)c1OC`, for which the survival in [10] was 5.83 (inactive). In addition, in [11], the parasite load remaining was 122% (inactive) and 71.5% (inactive). Moreover, the viability in [11] was 118% and 81.2%. Moreover, the nuclear beta-catenin stimulation in assay [1] (at 10 µM) is 0.8% (inactive); in assay [1] (stimulation, at 2 µM), 1.1%. Also, the insulin secretion stimulation in assay [2] is -0.9% (inactive). In addition, the viability decrease in [3] was 14.1% (inactive). In [4], the tube area decrease is 8.8% (inactive). Further, the GLP1 secretion stimulation in assay [5] was 0% (inactive). Further, the inhibition of viability in assay [6] is 19.3% (inactive). The viability decrease (inhibition) is -6.6% (inactive) in assay [7] and 1.5% (inactive) in [8]. The red/green cell ratio (normalised) in assay [17] is 0.94 (inactive). In addition, the normalised cell number worked out at 1.11 in [17] (setting [21]) and 1.05 in [17] (setting [22]). The fold change in assay [18] (stronger effect = lower value) is 0.892 (inactive); in [18] (setting [23]), 1.29. Moreover, the cell count is 9020 in assay [18] (setting [24]) and 10100 in [18] (setting [25]). Besides, the z-score was 0.315 (inactive) in assay [14] (setting [19]) and 0.274 in assay [14] (setting [20]). Further, in [15], the remaining NAD was 10 nM (inactive).

As to `CC[N+](CC)(CC)CC`, the period change in assay [9] was 0.115 h (inactive). Further, the inhibition in [12] was 14% (inactive). Moreover, the nuclear beta-catenin stimulation was 3.6% (inactive) in [1] (at 10 µM) and 0.6% in assay [1] (stimulation, at 2 µM). The insulin secretion stimulation in assay [2] is 0.7% (inactive). Moreover, in assay [3], the viability decrease was -2% (inactive). Further, in [4], the tube area decrease was 1.4% (inactive). In addition, the GLP1 secretion stimulation in [5] is -1.5% (inactive). The inhibition of viability in assay [6] was -13.1% (inactive). Moreover, the results for the viability decrease (inhibition) in assay [7] and in [8] were 95.5% (active) and 1.35% (inactive), respectively. Also, the remaining activity in assay [13] was 93.6% (inactive). The fold change in [18] (stronger effect = lower value) was 0.929 (inactive); in assay [18] (setting [23]), 1.25. The cell count in [18] (setting [24]) worked out at 9810; in [18] (setting [25]), 10600. Further, the z-score in [16] is 0.685 (inactive).

What is called viability is a read-out of living cells in per cent, often relative to untreated cells. A word on the inhibition: it is the change of the read-out against control, counted positive when it falls. The term remaining activity denotes the activity still measured, relative to the control.
